The supplement of paper PMC6555819

Experiments:
Test in all cases: PBM binding z-score (relative to random genomic background probes); higher = stronger binding; sequences stand for … in GC…GCGATTGACAGCGTAGAATGAAGG
[1] = test system: FXR:RXRa (NR concentration 270 nM, RXRa partner concentration 90 nM)
Summary of the method: (§1)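 Binding z-scores take random background probes as their reference. They come from custom Agilent 4×180K protein-binding microarrays incubated 1 h with ligand-free nuclear receptor dimers, with antibodies against each partner (one per run) detecting binding. Scanned fluorescence was regression-normalized.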

[2] = test system: LXRa:RXRa (NR concentration 270 nM, RXRa partner concentration 90 nM)
Summary of the method: as §1

[3] = test system: LXRa homodimer (NR concentration 270 nM)
Summary of the method: as §1

[4] = test system: LXRb:RXRa (NR concentration 270 nM, RXRa partner concentration 90 nM)
Summary of the method: as §1

[5] = test system: LXRb homodimer (NR concentration 270 nM)
Summary of the method: as §1

[6] = test system: PPARa:RXRa (NR concentration 270 nM, RXRa partner concentration 90 nM)
Summary of the method: as §1

[7] = test system: PPARg:RXRa (NR concentration 180 nM, RXRa partner concentration 90 nM)
Summary of the method: as §1

[8] = test system: PPARg:RXRa 270nM:90nM, anti-RXR (NR concentration 270 nM, RXRa partner concentration 90 nM)
Summary of the method: as §1

[9] = test system: PPARg:RXRa 30nM:10nM, anti-RXR (NR concentration 30 nM, RXRa partner concentration 10 nM)
Summary of the method: as §1

[10] = test system: PPARg:RXRa 90nM:30nM, anti-RXR (NR concentration 90 nM, RXRa partner concentration 30 nM)
Summary of the method: as §1

Sequence	PBM binding z-score [1]	PBM binding z-score [2]	PBM binding z-score [3]	PBM binding z-score [4]	PBM binding z-score [5]	PBM binding z-score [6]	PBM binding z-score [7]	PBM binding z-score [8]	PBM binding z-score [9]	PBM binding z-score [10]
CGTCCAAGGTCAATGCTAGTTCAGTGAAAGCATT	7.07	4.94	1.4	3.86	0.707	4.84	3.72	4.27	1.01	2.95
TCTTGAAGATCAAGCAGGTTAAGAAAGCCTGAGT	0.132	0.199	-0.36	0.402	-0.998	0.437	-0.324	1.11	2.96	1.74
ACTCGCAGGCCAAGGGTCACTCAAGATTAGTCCG	2.83	3.23	0.261	2.88	-0.377	4.4	5.6	6.01	4.12	5.92
TCTTGTAGATCAATAGAGGTTCAGAAAGTGCGCT	0.408	0.78	-0.0503	0.293	-0.193	0.663	-0.13	1.35	2.81	2.47
TCTATTATTTGATTAGGGCAACCGAAACAGCGGA	0.94	0.738	1.29	1.08	1.33	1.34	0.291	2.43	4.02	3.25
CGTCAAAGTTCCAGGTAACGTAACAGAAAGCAGC	-0.0989	-0.25	-0.161	0.0165	0.0494	0.154	0.501	0.0886	-0.125	0.0621
TTACCAAGGTGAGCTGAGGTCGTTAATCCAACTC	1.47	0.747	-0.294	0.852	-1.14	1.4	0.0208	0.655	0.0433	0.306
CGTCCAAGGTCAGCAGGGCAGTGAAAGCGACGTG	5.27	3.24	-0.203	2.34	-0.623	4.47	3.08	3.74	0.535	2.52
ACCTCTAGGTAAAGATAGTTCAGTGAATGCAAAT	0.216	3.68	0.25	0.57	-0.307	0.0564	0.269	0.318	0.0482	0.178
ATCGAAAAGTCGACGAGGTGAGTATACACCGTTT	0.048	-0.0396	-0.471	0.0525	-0.29	0.426	0.914	0.0655	0.0856	-0.125
TCTCGGAGGACACGAAAGGTCAGATCTCGACATC	3.11	3.81	3.83	3.85	0.385	3.44	1.37	2.81	3.01	2.77
TCTAGGAGGCCAGAGGGTCACTCAAGAGGTACGG	1.5	0.891	-0.426	0.559	-1.15	2.65	1.87	3.02	2.76	2.99
AGTCAGAGTTCACTAGGTAACGTAAGATTCAGCT	4.41	4.52	2.25	2.64	0.624	4.54	5.57	5.35	2.12	4.4
CCTAGTTGGTCTGGAGGTCACACACCGGATATGA	3.79	4.06	3.63	3.51	0.759	4.17	2.1	3.14	0.849	2.61
CGAACTAAGTCAGAACAGGACAGTGAAGGATGAT	-0.105	-0.427	0.0634	-0.842	-0.576	-0.444	0.514	-0.265	0.171	-0.00279
ACCGACAGGTGAGTGAAGGTAACTCAGCTGGACG	0.184	-0.107	-0.658	-0.575	-0.831	0.00904	0.444	0.0898	-0.38	-0.0157
GCGACTGGGGCATCAGCAGGTTACCATGACTTAA	-0.337	-0.256	-0.454	0.309	-1.08	0.903	0.918	0.462	-0.743	-0.0721
CGAACTACGTCAAGGACAGTGAATCTCCGCACGC	-0.000991	-0.458	0.0307	-0.729	-0.268	-0.387	0.65	-0.549	-0.403	-0.799
ATCCCTAGGTAACAAGTTCAGTGAAAGAGAGGAC	0.484	0.833	0.361	0.843	0.823	0.724	0.555	0.236	0.0944	0.289
TAACCTAGGTCATTCAGGGGCCAGTATAGAAAGC	5.52	5.3	3.1	3.98	2.09	4.46	3.45	4.12	1.61	3.03
ATATATAGGTTAAGGGTCATTCAGGTTGGTTCGC	5.73	5.29	4.07	4.88	1.86	6.8	11.9	9.9	10.7	11.7
GCTATTAGTTCAAAGGGCAACCGAATGATTCTCG	2.78	2.89	0.929	2.17	0.2	3.79	4.51	5.96	5.32	6.42
TAATATAGGTAAACAGGTGAAAGTCCGTAAGTTA	0.323	0.622	0.406	0.745	0.296	3.34	5.42	4.89	2.54	4.16
GGAACGAGGGTAAAGTTGATAGCATCTGTCGACG	0.472	0.494	-0.531	0.361	-0.696	3.37	5.63	6.72	4.9	7.39
TTACCAAGGTGAAAGGTCGTTGACGCACGCCTTG	4.03	3.4	0.245	2.91	-0.135	5.49	8.84	8.07	6.9	8.64
